Compound activity: PubChem, National Center for Advancing Translational Sciences (NCATS)
PK Bst – alters activity of Bacillus stearothermophilus pyruvate kinase. 51,000 tested, 1.2% active. Potency, µM. purified pyruvate kinase, luminescence ATP production; ribose 5-phosphate activator present at AC10; in the data active = potency below about 11 µM; inconclusive = mostly about 12 µM to 25 µM;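 the screen sought inhibitors and activators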;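 note: scaled between full activation by ribose 5 phosphate and full inhibition by luteolin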
FLuc inh – blocks Photinus pyralis firefly luciferase activity; Potency, µM (series often up to 57.1 µM), without a hit: at the highest dose activity change, negative = inhibition, actives largely listed as inhibitors; 72,000 tested, 2.2% active; P08659; purified firefly luciferase, luminescence, 8 min; active = well fitted inhibition curve with a large enough effect; inconclusive = small, poorly fitted or top-dose-only effect; note: nearly all actives have a fitted effect of over 40% in size
Target sequence (P08659 whole entry, looked up): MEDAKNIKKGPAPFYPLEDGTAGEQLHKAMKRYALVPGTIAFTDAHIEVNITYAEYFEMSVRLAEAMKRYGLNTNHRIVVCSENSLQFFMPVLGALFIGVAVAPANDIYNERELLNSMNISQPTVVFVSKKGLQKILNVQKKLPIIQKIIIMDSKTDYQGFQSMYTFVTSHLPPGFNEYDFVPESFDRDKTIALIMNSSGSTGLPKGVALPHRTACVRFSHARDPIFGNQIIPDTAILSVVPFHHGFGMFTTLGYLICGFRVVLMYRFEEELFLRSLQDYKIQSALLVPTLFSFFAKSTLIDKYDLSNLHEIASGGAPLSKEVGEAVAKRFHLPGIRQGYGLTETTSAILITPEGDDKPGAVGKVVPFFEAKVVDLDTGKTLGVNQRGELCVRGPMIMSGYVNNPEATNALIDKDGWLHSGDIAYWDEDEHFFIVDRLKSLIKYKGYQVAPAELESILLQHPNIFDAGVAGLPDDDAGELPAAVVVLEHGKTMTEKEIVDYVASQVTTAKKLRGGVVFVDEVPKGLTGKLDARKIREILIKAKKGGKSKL
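Substrate buffer containing 10 uM ATP (pH 7.2 imidazole, Mg2+, KCl, detergent, BSA) is dispensed, compound pinned in, then luciferase/luciferin detector mix added. After 8 min at ambient temperature, light output is measured.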
* = called active by the depositor; [ ] = remark or other dose. An excerpt weighted towards active compounds, which were near 2.5% of everything screened. Unless noted, % is set by controls: 0 for no effect and ±100 for the full control effect; potency is the fitted concentration of half-maximal effect.

For CN1CCC(=C2c3ccccc3CCc3sccc32)CC1 the results were FLuc inh -3.5%[25.5 µM].
For COc1ccccc1-c1ccc2ncnc(N(C)Cc3ccco3)c2c1 the results were FLuc inh -1.6%[2.29 µM].
Screening O=C(Nc1ccc2oc(-c3ccncc3)nc2c1)c1ccccc1F returned FLuc inh -11.8%.
Screening CCCn1nnc(NC(=O)c2ccc(OCC)c(Cl)c2)n1 returned PK Bst >57 and FLuc inh -0.8%.
`CCN(CC)CCN1C(=O)Cn2c(C)c(C)c3cccc1c32` gave PK Bst >57 and FLuc inh -0.9%.
For CCCCC(=O)Nc1ccc2c(c1)nc1n2CCOC1 the results were PK Bst >57 and FLuc inh -7.9%.
Cc1cc(C(=O)Nc2sc3c(c2C#N)CCCCC3)cs1 was read as PK Bst inactive and FLuc inh 15.8µM*.
For CC1CCCCC1NC(=O)CN(C)S(=O)(=O)c1cccc2nsnc12 (centres undefined) the results were PK Bst >57 and FLuc inh -2.3%.
For COc1ccc2c(c1)sc1nc(-c3ccccc3)cn12 the results were PK Bst 0.0552* and FLuc inh 0.0631µM*.
`Cc1ccc(NCc2nnc(SCC(=O)Nc3ccccc3)n2CC2CCCO2)c(C)c1` (centres undefined) gave PK Bst >57 and FLuc inh 0.5%.
For Cc1cccc(-n2ncc3c(N4CCCC4)ncnc32)c1 the results were PK Bst 5.37* and FLuc inh 1.58µM*.
`Cc1cc(C(=O)Nc2nc3c(s2)CCCC3)no1` gave PK Bst inactive and FLuc inh 25.1µM*.
`c1ccc2c(c1)Cc1cc(CN3CCOCC3)ccc1-2` gave FLuc inh 12.6µM*.
For O=C(Nc1ccc2c(c1)OCO2)c1ccc(Br)s1 the results were PK Bst inconclusive and FLuc inh 12.6µM*.
CCOc1ccc(S(=O)(=O)N2CCN(c3ccc(C)cc3C)CC2)cc1 was read as FLuc inh 3.2%.
`COC(=O)C1C(=O)c2c([nH]c(C(=O)OCC3CCCO3)c2C)CC1C` (centres undefined) gave FLuc inh 7.94µM*.
O=C(O)c1cccc(NS(=O)(=O)c2ccc(Cl)c(C(=O)O)c2)c1 was read as FLuc inh -0.1%.
`COc1cc(CNc2ccc3[nH]c(=O)[nH]c3c2)ccc1OCC(=O)NC(C)(C)C` gave FLuc inh -3.5%.
Screening COCCNC(=O)c1sc2nc(-c3ccccc3)cn2c1C returned FLuc inh -13.6%.
For O=C1OCCC1Sc1nnc(-c2ccc(Br)cc2)o1 (centres undefined) the results were FLuc inh 15.8µM*.
CCOC(=O)c1c(C)[nH]c(C(=O)Nc2ccc3c(c2)OCO3)c1C was read as PK Bst inactive and FLuc inh 12.6µM*.
For CN=Cc1sc2ccccc2c1O the results were FLuc inh -16.6%.
Screening O=C(c1ccco1)N1CCN(C(=O)c2cc(-c3ccncc3)nc3ccc(Br)cc23)CC1 returned PK Bst 7.64* and FLuc inh 2.0%.
`Clc1ccccc1-c1nnc2sc(-c3ccccn3)nn12` gave PK Bst >57 and FLuc inh -1.9%.
For Cc1cccc(N(CC(=O)NCc2ccco2)C(=O)CCC(=O)Nc2ccccn2)c1 the results were PK Bst >57 and FLuc inh -1.4%.
O=C(c1ccc(S(=O)(=O)NCC2CCCO2)cc1)N1CCc2ccccc21 (centres undefined) was read as PK Bst >57 and FLuc inh 0.4%.
COc1ccccc1C(=O)Nc1ccc2c(c1)OCO2 was read as FLuc inh 25.1µM*.
For Cc1ccccc1-c1cncnc1NC1CCNCC1 the results were FLuc inh 0.1%[2.29 µM].
CN(c1ccccc1C(=O)Nc1ccc2c(c1)OCCO2)S(C)(=O)=O was read as PK Bst >57 and FLuc inh 1.7%.
Screening O=C(C1COc2ccccc2O1)N1CCN(Cc2ccc3c(c2)OCO3)CC1 (centres undefined) returned FLuc inh -3.0%.
For O=C(CSc1ccc(Cl)cc1)N1CCOCC1 the results were PK Bst >57 and FLuc inh -1.2%.
`COc1ccc(-c2csc(C3=C(O)CN(Cc4ccc(S(N)(=O)=O)cc4)C3=N)n2)cc1OC` gave PK Bst >57 and FLuc inh -3.8%.
`CCn1c(/C=N/n2cnnc2)nc2ccccc21` gave FLuc inh 1.8%.
For O=C1Cn2c(nc3ccccc32)N1c1ccccc1F the results were PK Bst >57 and FLuc inh 0.8%.
`Cc1ccccc1-c1coc2cc(O)ccc2c1=O` gave PK Bst >57 and FLuc inh 1.5%.
`COc1cccc(-c2nn3c(-c4cccc(C)c4)nnc3s2)c1` gave FLuc inh -2.3%.
`CC(C)OC(=O)CSc1nnc(-c2ccc(C(C)(C)C)cc2)n1N` gave PK Bst >57 and FLuc inh 6.7%.
`O=C(Nc1cccc(C(F)(F)F)c1)C1CCCN1S(=O)(=O)c1cccc2cccnc12` (centres undefined) gave PK Bst 8.29* and FLuc inh 2.1%.
`CCOc1ccc2c(c1)sc(=NC(=O)C1CC1)n2C` gave PK Bst inactive and FLuc inh 12.6µM*.
Nc1c(C(=O)NCc2ccco2)sc2nc3c(cc12)C(=O)CCC3 was read as PK Bst >57 and FLuc inh 0.8%.
Screening Cn1c(=O)c2c(nc(SCCCC#N)n2Cc2ccccc2F)n(C)c1=O returned FLuc inh -2.3%.
Screening COc1ccc(CNC(=O)C2CC(c3cccc(OC)c3)=NO2)cc1 (centres undefined) returned PK Bst >57 and FLuc inh 0.6%.
For COc1ccc(-c2nc3cccc(C)n3c2NCc2ccco2)cc1OC the results were FLuc inh -2.5%.
Screening N#Cc1c(NC(=O)c2ccncc2)sc2c1CCC2 returned FLuc inh 20µM*.
For Cc1nc2cc(NC(=O)NCc3ccc4c(c3)OCO4)ccc2o1 the results were PK Bst >57 and FLuc inh -6.5%.
`CCC(C)(C(=O)NC1CCCCC1)N(C(=O)c1cnccn1)c1c(C)n(C)n(-c2ccccc2)c1=O` (centres undefined) gave PK Bst >57 and FLuc inh 1.4%.
`O=C(COC(=O)c1ccccn1)Nc1c(Cl)cccc1Cl` gave PK Bst inactive and FLuc inh -1.1%.
For c1csc(-c2nnc(-c3ccc(N4CCOCC4)cc3)o2)c1 the results were PK Bst inconclusive and FLuc inh 3.16µM*.
For COc1ccc(OC)c(C(=O)Cn2nnc3ccccc3c2=O)c1 the results were PK Bst >57 and FLuc inh 2.1%.
Screening Cc1cccc(CS(=O)(=O)Cc2ccc(C(=O)O)o2)c1 returned PK Bst >57 and FLuc inh 0.0%.
`c1csc(-c2nn3c(-c4ccncc4)nnc3s2)c1` gave FLuc inh -0.4%.
`NC(=O)c1cc2ccc(O)cc2oc1=NCc1ccccc1` gave FLuc inh -4.6%.
COc1ccc(NCc2nnc(SCC(=O)N3CCCc4ccccc43)n2C)cc1 was read as PK Bst >57 and FLuc inh -3.5%.
For CCn1c(C)cc2c(c1=O)C(c1ccccc1Br)C(C#N)=C(N)O2 (centres undefined) the results were PK Bst >57 and FLuc inh 2.0%.
Screening O=C(NC1CC2CCC1C2)C1CCN(S(=O)(=O)c2ccc(-c3nn[nH]n3)cc2)CC1 (centres undefined) returned PK Bst >57 and FLuc inh 1.0%.
